From PubChem BioAssay (NCATS)
Records with an inconclusive call do not appear. Active and inactive are the calls of the source. Calls come from the whole dose curve; as a rule, active = well fitted cell-killing curve with a large enough effect; inconclusive = small, poorly fitted or top-dose-only effect, or effect the other way; inactive = flat fitted curve, though single readings scatter.

Tested on: PA-1
Experiment: Primary qHTS to identify gynecologic anti-cancer compounds using libraries of approved drugs and bioactive compounds (AID 1345084); note: nearly all actives have a fitted effect of over 55% in size
Conditions: Gynecologic cancer cell panel viability, ATPlite luminescence, 48 h; series mostly up to 57.5 µM; activity change, negative = cytotoxicity: at the top concentration
Procedure, shortened: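 Five-point cytotoxicity, 48 h drug exposure at 37 C, 5% CO2, on cells seeded 16 h beforehand. ATP content read by ATPlite luminescence.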
% is set by controls: 0 for no effect and ±100 for the full control effect.

SMILES	activity change, negative = cytotoxicity
COc1ccc(-c2nc(-c3ccc(-c4cccc(Cl)c4)o3)[nH]c2-c2ccc(OC)cc2)cc1	18.1% (inactive)
CC(=O)c1c(O)cc(O[C@@H]2O[C@H](CO)[C@@H](O)[C@H](O)[C@H]2O)cc1O	9.01% [at 38.5 µM] (inactive)
C=C1C(O)C(O)C2(CC3C(C)=CCC4C(C)(CO)CCCC34C)OC2C1O (configuration not stated)	-11.4% [at 38.5 µM] (inactive)
O=C1NC(Cc2c[nH]c3ccccc23)C(=O)NC1Cc1c[nH]c2ccccc12 (configuration not stated)	-2.19% [at 38.5 µM] (inactive)
CC1CCC2(C=O)C(CO)=CCCC2C1(C)CC(=O)O (configuration not stated)	6.92% (inactive)
COc1cc(C)c(C(=O)O[C@H]2[C@@H](OC(C)=O)[C@H](n3ccc(=O)[nH]c3=O)O[C@@H]2CO)c(OC)c1	18.5% [at 25.3 µM] (inactive)
COC(=O)C1=CO[C@@H](O[C@@H]2O[C@H](CO)[C@@H](O)[C@H](O)[C@H]2O)[C@@H]2[C@@](C)(O)[C@@H](OC(=O)/C=C/c3ccc(O)cc3)C[C@]12O	0.27% [at 25.3 µM] (inactive)
C[C@@H]([C@@H](O)c1ccc(O)cc1)N1CCC(O)(c2ccccc2)CC1	0.564% (inactive)
N#C[C@@H]1C[C@H](F)CN1C(=O)CNC1[C@H]2CN(C(=O)c3ccc(F)cc3)C[C@@H]12 (some centres not stated)	2.11% (inactive)
C=C1CCC2C(C)(C(=O)OC)CCCC2(C)C1CCC(C)CC(=O)O (configuration not stated)	4.99% [at 38.5 µM] (inactive)
C[C@@H]1C(=O)O[C@H]2C[C@]34[C@H]5C[C@@H](C(C)(C)C)[C@]36[C@@H](OC(=O)[C@H]6O)O[C@]4(C(=O)O5)[C@]21O	-26.3% [at 25.3 µM] (inactive)
COC(=O)C1=COC(O[C@@H]2O[C@H](CO)[C@@H](O)[C@H](O)[C@H]2O)[C@H]2[C@@H]1[C@H](OC(=O)CCc1ccc(O)cc1)C[C@]2(C)O (some centres not stated)	-11.9% [at 25.3 µM] (inactive)
